Activity calls are given as the source filed them. Rule as the data show it, unless noted: active = inhibition above about 28%; inactive = the rest.
Columns and labels:
[1] = biological target: Nuclear receptor coactivator 3 (Homo sapiens) (UniProt Q9Y6Q9); assay: SRC3 coactivator transcriptional activity inhibitors, confirmation, cell-based, luminescence, quadruplicate (AID 588792;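 active = mean inhibition over 43.08%, the solvent-only control mean plus 3 SD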;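 also: 0% = DMSO treated cells and 100% = gossypol at 36 µM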); conditions: HEK293 GAL4-SRC3 luciferase reporter, at 3.6 µM, stronger effect = higher value
Chain of Nuclear receptor coactivator 3 (Homo sapiens) (Q9Y6Q9 whole entry, looked up, the tested form may be a part): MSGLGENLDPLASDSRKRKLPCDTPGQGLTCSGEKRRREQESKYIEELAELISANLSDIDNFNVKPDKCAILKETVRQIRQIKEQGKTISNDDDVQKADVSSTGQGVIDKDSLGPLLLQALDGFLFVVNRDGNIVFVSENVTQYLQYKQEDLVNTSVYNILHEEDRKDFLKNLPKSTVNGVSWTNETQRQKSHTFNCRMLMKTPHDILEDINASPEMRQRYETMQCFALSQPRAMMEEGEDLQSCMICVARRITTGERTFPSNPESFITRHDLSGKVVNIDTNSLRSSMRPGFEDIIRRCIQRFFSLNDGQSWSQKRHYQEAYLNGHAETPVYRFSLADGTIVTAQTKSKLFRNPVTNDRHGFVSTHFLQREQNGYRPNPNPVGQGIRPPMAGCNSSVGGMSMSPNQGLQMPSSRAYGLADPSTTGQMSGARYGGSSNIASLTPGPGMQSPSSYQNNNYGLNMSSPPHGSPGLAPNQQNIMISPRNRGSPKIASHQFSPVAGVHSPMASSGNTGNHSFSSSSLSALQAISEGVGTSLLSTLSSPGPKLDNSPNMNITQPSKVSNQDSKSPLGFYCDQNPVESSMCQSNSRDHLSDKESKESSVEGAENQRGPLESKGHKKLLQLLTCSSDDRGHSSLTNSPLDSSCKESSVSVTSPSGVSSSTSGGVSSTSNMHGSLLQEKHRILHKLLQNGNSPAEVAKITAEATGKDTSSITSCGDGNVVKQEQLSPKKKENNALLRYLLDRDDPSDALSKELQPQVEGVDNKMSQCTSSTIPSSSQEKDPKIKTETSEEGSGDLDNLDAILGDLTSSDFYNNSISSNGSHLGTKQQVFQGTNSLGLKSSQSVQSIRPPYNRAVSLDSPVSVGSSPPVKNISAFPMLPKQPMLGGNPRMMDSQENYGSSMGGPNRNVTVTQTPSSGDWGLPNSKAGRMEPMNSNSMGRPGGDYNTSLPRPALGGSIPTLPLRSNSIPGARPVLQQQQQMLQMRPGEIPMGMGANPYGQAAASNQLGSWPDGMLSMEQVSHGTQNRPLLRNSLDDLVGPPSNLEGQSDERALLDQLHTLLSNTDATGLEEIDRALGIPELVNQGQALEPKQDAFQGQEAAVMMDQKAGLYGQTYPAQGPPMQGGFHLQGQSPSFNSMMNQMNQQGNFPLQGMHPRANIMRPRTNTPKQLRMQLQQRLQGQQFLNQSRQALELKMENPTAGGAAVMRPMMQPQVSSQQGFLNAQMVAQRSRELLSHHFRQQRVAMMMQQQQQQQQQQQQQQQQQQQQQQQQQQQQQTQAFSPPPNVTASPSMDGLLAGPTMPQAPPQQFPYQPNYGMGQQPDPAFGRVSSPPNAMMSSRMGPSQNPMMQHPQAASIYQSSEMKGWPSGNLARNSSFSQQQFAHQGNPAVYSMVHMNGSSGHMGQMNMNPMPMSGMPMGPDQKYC

[2] = test system: transactivating tegument protein VP16 (Human herpesvirus 1), Gal4-VP16 luciferase reporter; assay: VP16 transactivation inhibitors, counter-screen for SRC3 inhibitor project, cell-based, luminescence, high throughput (AID 588794; in the data active = inhibition above about 30%); conditions: mammalian cells, VP16-driven luciferase reporter luminescence; at 3.6 µM; stronger effect = higher value
[3] = biological target: Nuclear receptor coactivator 1 (Homo sapiens) (UniProt Q15788); assay: SRC1 coactivator transcriptional activity inhibitors, confirmation, cell-based, luminescence, quadruplicate (AID 588820;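 active = mean inhibition above 46.68%, the untreated control wells mean plus 3 SD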;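 also: 0% = DMSO wells and 100% = gossypol 36 µM treated wells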); conditions: HEK293 GAL4-SRC1 luciferase reporter, at 3.6 µM, stronger effect = higher value
Chain of Nuclear receptor coactivator 1 (Homo sapiens) (Q15788 whole entry, looked up, the tested form may be a part): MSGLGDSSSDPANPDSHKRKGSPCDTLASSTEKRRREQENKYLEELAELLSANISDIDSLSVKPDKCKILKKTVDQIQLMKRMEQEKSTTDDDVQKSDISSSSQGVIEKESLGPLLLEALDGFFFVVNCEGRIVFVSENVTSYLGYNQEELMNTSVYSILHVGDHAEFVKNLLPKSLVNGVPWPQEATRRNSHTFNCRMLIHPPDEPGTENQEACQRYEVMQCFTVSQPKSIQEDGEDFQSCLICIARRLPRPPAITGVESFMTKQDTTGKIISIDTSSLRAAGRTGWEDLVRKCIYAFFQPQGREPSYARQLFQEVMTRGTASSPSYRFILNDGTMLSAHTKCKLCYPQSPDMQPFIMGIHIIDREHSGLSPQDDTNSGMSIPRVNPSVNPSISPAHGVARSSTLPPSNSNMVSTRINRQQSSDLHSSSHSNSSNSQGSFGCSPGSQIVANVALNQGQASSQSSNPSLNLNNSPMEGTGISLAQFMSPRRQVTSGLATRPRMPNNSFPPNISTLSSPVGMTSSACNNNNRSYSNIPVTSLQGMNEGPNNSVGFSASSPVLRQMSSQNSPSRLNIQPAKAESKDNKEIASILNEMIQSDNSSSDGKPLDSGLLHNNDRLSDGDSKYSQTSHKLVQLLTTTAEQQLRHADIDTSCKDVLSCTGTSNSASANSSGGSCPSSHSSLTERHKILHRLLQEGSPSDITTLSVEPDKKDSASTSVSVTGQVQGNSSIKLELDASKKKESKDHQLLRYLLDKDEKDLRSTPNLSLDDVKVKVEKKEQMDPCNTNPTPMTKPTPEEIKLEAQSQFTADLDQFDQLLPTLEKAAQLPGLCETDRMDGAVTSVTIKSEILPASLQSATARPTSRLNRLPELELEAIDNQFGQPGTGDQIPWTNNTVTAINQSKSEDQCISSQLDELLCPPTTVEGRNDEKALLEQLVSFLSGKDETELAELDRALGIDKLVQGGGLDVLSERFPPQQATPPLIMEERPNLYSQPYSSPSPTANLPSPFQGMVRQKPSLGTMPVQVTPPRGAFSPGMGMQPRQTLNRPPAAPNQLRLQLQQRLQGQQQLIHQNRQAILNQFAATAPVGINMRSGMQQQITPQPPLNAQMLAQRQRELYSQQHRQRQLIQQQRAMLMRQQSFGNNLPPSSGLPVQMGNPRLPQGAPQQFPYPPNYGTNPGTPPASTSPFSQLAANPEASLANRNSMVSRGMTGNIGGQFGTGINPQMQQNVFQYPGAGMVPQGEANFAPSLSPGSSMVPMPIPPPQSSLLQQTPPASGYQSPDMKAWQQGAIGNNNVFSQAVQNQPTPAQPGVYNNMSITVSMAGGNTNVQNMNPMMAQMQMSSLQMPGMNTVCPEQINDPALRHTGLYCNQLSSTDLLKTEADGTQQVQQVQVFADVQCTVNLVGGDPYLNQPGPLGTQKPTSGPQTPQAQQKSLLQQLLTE

[4] = VP16 transactivation inhibitors, counter-screen for SRC1 inhibitor project, cell-based, luminescence, high throughput (AID 588824; in the data active = inhibition above about 25%); conditions: cell-based VP16 transactivation luciferase luminescence; at 3.6 µM; stronger effect = higher value
[5] = StAR promoter reporter inhibitors, counter-screen for LRH-1 inverse agonist project, cell-based, luminescence, high throughput (AID 651611); conditions: StAR promoter luciferase reporter counterscreen, at 3.6 µM, stronger effect = higher value
[6] = biological target: Nuclear receptor subfamily 5 group A member 2 (Homo sapiens) (UniProt O00482); assay: LRH-1 (NR5A2) inverse agonists, retest, confirmation, cell-based, luminescence (AID 651613; in the data active = inhibition above about 42%;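 also: HEK293T cells co-transfected with LRH-1 and StAR promoter luciferase reporter; 0% = vehicle wells and 100% = parental cells lacking receptor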); conditions: cell-based LRH-1 luciferase reporter, inverse agonism; at 3.6 µM; stronger effect = higher value
Chain of Nuclear receptor subfamily 5 group A member 2 (Homo sapiens) (O00482 whole entry, looked up): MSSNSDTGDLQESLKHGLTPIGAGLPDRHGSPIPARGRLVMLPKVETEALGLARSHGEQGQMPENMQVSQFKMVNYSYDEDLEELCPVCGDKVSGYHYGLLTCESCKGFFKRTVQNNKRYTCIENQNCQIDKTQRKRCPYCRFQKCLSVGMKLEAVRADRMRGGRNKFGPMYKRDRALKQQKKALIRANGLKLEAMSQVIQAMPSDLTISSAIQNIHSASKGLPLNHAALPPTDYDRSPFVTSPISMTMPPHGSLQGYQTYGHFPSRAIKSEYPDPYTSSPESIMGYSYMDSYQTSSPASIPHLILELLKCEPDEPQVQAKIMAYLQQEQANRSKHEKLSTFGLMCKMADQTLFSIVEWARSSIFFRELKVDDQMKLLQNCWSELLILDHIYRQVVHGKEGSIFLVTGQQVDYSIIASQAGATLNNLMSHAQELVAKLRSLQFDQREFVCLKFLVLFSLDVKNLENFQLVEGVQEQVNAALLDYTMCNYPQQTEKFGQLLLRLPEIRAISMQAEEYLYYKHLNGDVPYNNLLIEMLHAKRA

[7] = biological target: Steroidogenic factor 1 (Homo sapiens) (UniProt Q13285); assay: SF1 (NR5A1) inverse agonists, counter-screen for LRH-1 inverse agonist project, cell-based, luminescence, high throughput (AID 651614; in the data active = inhibition above about 44%;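 also: cells cotransfected with StAR promoter reporter and SF1 expression vector; 0% = vehicle on cells with receptor and 100% = vehicle on cells lacking receptor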); conditions: cell-based SF1 luciferase reporter, at 3.6 µM, stronger effect = higher value
Chain of Steroidogenic factor 1 (Homo sapiens) (Q13285 whole entry, looked up, the tested form may be a part): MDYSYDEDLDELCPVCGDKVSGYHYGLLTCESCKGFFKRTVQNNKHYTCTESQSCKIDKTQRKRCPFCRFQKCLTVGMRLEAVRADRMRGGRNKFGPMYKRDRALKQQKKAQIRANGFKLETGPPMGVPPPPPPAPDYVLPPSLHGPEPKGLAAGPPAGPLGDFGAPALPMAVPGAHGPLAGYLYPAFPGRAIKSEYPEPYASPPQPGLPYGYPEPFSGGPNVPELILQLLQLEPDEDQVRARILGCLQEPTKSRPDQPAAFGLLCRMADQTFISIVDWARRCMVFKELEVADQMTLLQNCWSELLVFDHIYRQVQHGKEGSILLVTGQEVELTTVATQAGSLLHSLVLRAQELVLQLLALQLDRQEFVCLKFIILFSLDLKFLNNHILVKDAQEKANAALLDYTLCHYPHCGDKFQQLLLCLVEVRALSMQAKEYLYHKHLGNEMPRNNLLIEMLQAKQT

[8] = VP16 transactivation reporter inhibitors, counter-screen for LRH-1 inverse agonist project, cell-based, luminescence, high throughput (AID 651615; in the data active = inhibition above about 33%); conditions: Gal4-VP16 luciferase reporter cells, at 3.6 µM, stronger effect = higher value
[9] = test system: transactivating tegument protein VP16 (Human herpesvirus 1); assay: VP16 transactivation reporter inhibitors, counter-screen for SRC2 inhibitor project, cell-based, luminescence, single concentration (AID 652007; in the data active = inhibition above about 36%); conditions: cell-based VP16 transactivation luciferase reporter, at 8.9 µM, stronger effect = higher value
[10] = biological target: Nuclear receptor coactivator 2 (Homo sapiens) (UniProt Q15596); assay: SRC2 coactivator transcriptional activity inhibitors, confirmation, cell-based, luminescence, HEK293, triplicate (AID 652008;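 active = mean inhibition above 46.5%, the solvent-only control mean plus 3 SD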;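 also: 0% = DMSO-treated cells and 100% = Gossypol at 36 µM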); conditions: HEK293 GAL4-SRC2 luciferase reporter, at 8.9 µM, stronger effect = higher value

Measured: inhibition

C#CC[N+](C)(C)CCCCCCCCCCCC
active: [2] 45.9% | [4] 36.6% | [5] 29.7% | [6] 64.7% | [7] 65.8% | [8] 59.8%
inactive: [1] 29.2% | [3] 33.4%

CCOc1ccccc1O[C@H](c1ccccc1)[C@H]1CNCCO1
inactive: [1] 3.48% | [2] -0.26% | [3] -8.72% | [4] 1.35% | [5] 12.6% | [6] 8.61% | [7] 13.7% | [8] 11.6%

CCN1/C(=C/c2ccc3ccccc3[n+]2CC)C=Cc2ccccc21
active: [1] 74% | [2] 86.2% | [3] 55.5% | [4] 84.7% | [5] 78.7% | [6] 110% | [7] 93% | [8] 89.3%

Cc1nn(C(C)(C)C)c(C)c1/C=N/OC(=O)Nc1ccc(Cl)cc1
active: [1] 94% | [2] 91.8% | [3] 87.3% | [4] 87.8% | [5] 92.3% | [6] 95.5% | [7] 93.6% | [8] 88.7%

CC(=NNC(=S)Nc1cccc(Cl)c1)c1ccccn1
active: [1] 71% | [2] 66.5% | [4] 65.1% | [5] 76.5% | [6] 90.8% | [7] 91.1% | [8] 75.7%
inactive: [3] 44.7%

CCN(CC)c1ccc(C(=C2C=CC(=[N+](CC)CC)C=C2)c2ccccc2)cc1
active: [1] 95.5% | [2] 95.9% | [4] 94.3% | [5] 97.7% | [6] 109% | [7] 99.1% | [8] 98.7% | [9] 98.3% | [10] 99.5%
inactive: [3] -95%

C/C(CC(C)(C)C1CCCCC1)=N\NC(N)=S
inactive: [10] 38.4%
active: [1] 72.2% | [2] 60.3% | [3] 48.5% | [4] 59% | [5] 45.6% | [6] 80.8% | [7] 82.8% | [8] 68.6% | [9] 43.8%

COC(=O)c1ccc2nc(Nc3nc4c(F)cc(F)cc4s3)sc2c1
active: [2] 40.6% | [4] 36.7% | [5] 28.2% | [10] 61.1%
inactive: [1] 23.9% | [3] -34.6% | [6] -92.1% | [7] 25.5% | [8] -29.2% | [9] -2.64%

CCn1c(C)cc(C(=O)CN2C(=O)c3ccccc3S2(=O)=O)c1C
active: [2] 31.5% | [5] 33.4% | [9] 46.9% | [10] 59.8%
inactive: [1] 30.1% | [3] -18.2% | [4] 25% | [6] -16.2% | [7] 28.1% | [8] 11%

COc1cc(NC(=O)COc2cc(O)c3c(c2)OC(C)(C)CC3=O)cc(OC)c1OC
inactive: [1] 17.8% | [3] -14.2% | [10] 38.5%
active: [2] 41.5% | [4] 41.3% | [5] 50.4% | [6] 57.3% | [7] 67.5% | [8] 64.6% | [9] 43.5%

COc1cccc(NC(=O)CSc2nnc(-c3cc(C)n(-c4ccccc4)c3C)o2)c1
active: [1] 46.8% | [10] 48.5%
inactive: [2] 23.3% | [3] 3.49% | [4] -14.5% | [5] -29.8% | [6] -55.2% | [7] -12.4% | [8] -23.9% | [9] 11%

Cc1ccc(N(Cc2cc(=O)[nH]c3ccccc23)C(=O)CCl)c(C)c1
active: [1] 55.3% | [2] 34.3% | [5] 37.3% | [6] 72.4% | [7] 75.5% | [8] 46% | [9] 44.4% | [10] 60%
inactive: [3] 34.3% | [4] 24.6%

O=C(NCCc1ccccc1F)c1ccc2c(c1)OCCO2
active: [1] 67.2% | [2] 57.6% | [4] 54.6% | [5] 65.5% | [6] 55.3% | [7] 72.4% | [8] 60.5% | [9] 74.1% | [10] 89.9%
inactive: [3] -11.5%

Clc1ccc(-n2ncc3c(N4CCCCCC4)ncnc32)cc1
active: [1] 77% | [2] 69.2% | [3] 52.9% | [4] 54.3% | [5] 71% | [7] 65.8% | [8] 43% | [9] 57.4% | [10] 84.6%
inactive: [6] 24.8%

O=C(CCl)Nc1cc(SCC(O)CO)cc([N+](=O)[O-])c1 (stereo not given)
active: [1] 91.6% | [2] 72.7% | [3] 56.9% | [4] 78.6% | [5] 95.8% | [6] 110% | [7] 97.7% | [8] 98.2% | [9] 79% | [10] 67.5%

Clc1ccc(-n2ncc3c(NCCN4CCOCC4)ncnc32)cc1
active: [5] 28.4% | [9] 36.7% | [10] 58.9%
inactive: [1] 37.8% | [2] -3.35% | [3] 3.19% | [4] -21.6% | [6] -30.3% | [7] 33.4% | [8] -23.4%

Cc1cc(C(=O)CSc2nnc3ccccn23)c(C)n1-c1ccccc1
inactive: [1] 20.3% | [2] 15.4% | [3] -49.2% | [4] -25.1% | [5] 23.4% | [6] -38.6% | [7] 6.01% | [8] -26.3% | [9] 34.8%
active: [10] 60.7%

Cc1cc(C(=O)COC(=O)c2ccccc2O)c(C)n1CC1CCCO1 (stereo not given)
active: [1] 88.8% | [2] 85.1% | [3] 81.2% | [4] 76.8% | [5] 73.5% | [6] 64.9% | [7] 76.7% | [8] 75.2% | [9] 86.7% | [10] 96.3%

COc1cccc2c1C(=O)c1c(O)c3c(c(O)c1C2=O)CC(O)(C(C)=O)CC3OC1CC(N(C)C)C(O)C(C)O1 (stereo not given)
active: [1] 94.2% | [2] 95.8% | [3] 73.9% | [4] 95.3% | [5] 80% | [6] 104% | [7] 94.5% | [8] 96.3%
inactive: [9] 29.4% | [10] 45.5%

COc1ccc(S(=O)(=O)N2CCOCC2)cc1NC(=O)CCNC(=O)c1ccc([N+](=O)[O-])cc1
active: [1] 88.6% | [2] 60.8% | [3] 75.6% | [4] 33.3% | [5] 89.2% | [6] 99.3% | [7] 95.5% | [8] 72.9% | [10] 49.4%
inactive: [9] 4.19%

CC(C)(C)c1ccc(C(=O)N2CCCCCC2=O)cc1
active: [1] 58% | [2] 41% | [4] 33.1% | [5] 45.6% | [6] 62.1% | [7] 56.1% | [8] 56.4% | [9] 63.6% | [10] 89.2%
inactive: [3] 35.8%

Nc1cc2ccncc2c2ccccc12
active: [1] 72% | [2] 51.6% | [3] 68.9% | [4] 47.8% | [6] 75.6% | [7] 63.2% | [8] 72.3%
inactive: [5] 8.54% | [9] 22.2% | [10] 43.4%

CCCn1c(C)cc(C(=O)CN2C(=O)c3ccccc3S2(=O)=O)c1C
inactive: [3] 45.7% | [6] 36%
active: [1] 70.8% | [2] 60.4% | [4] 55% | [5] 67% | [7] 62.4% | [8] 51.2% | [9] 62.8% | [10] 80.5%

NCC(=O)Nc1ccc(Cl)cc1C(=O)c1ccc[nH]1
inactive: [9] 21.2% | [10] 43.5%
active: [1] 66.1% | [2] 45.8% | [3] 47% | [4] 39.9% | [5] 49.4% | [6] 55.3% | [7] 62.3% | [8] 39.2%

COc1cccc(N2CCN(c3ncnc4c3cnn4-c3ccc(C)cc3C)CC2)c1
active: [1] 88.3% | [2] 81.1% | [3] 54.6% | [4] 86.2% | [5] 83.2% | [6] 97.4% | [7] 89.8% | [8] 90.2% | [9] 81.1% | [10] 72.1%

O=c1c2ccccc2oc2cc(C#CC3(O)CCCCC3)ccc12
inactive: [1] 32.4% | [3] -2.8% | [4] -14.8% | [5] -28.9% | [6] -129% | [7] -33.5% | [8] -40.4% | [9] -4.85%
active: [2] 33.5% | [10] 48.9%

Cc1ccc(C(=O)N/N=C/c2c(O)ccc3ccccc23)cn1
inactive: [9] -4.97% | [10] 33.4%
active: [1] 65.9% | [2] 62.9% | [3] 58.7% | [4] 75.4% | [5] 84.8% | [6] 102% | [7] 89.9% | [8] 83.8%

CC(=O)NC(c1ccc(C(C)C)cc1)c1ccc2cccnc2c1O (stereo not given)
inactive: [9] -23.1% | [10] 26.8%
active: [1] 74.3% | [2] 58.4% | [3] 65.9% | [4] 60.9% | [5] 89.1% | [6] 105% | [7] 86.2% | [8] 75%

C=C1C(=O)[C@]23C[C@H]1CCC2[C@@]1(C)C(C[C@@H]3O)[C@](C)(C(=O)OC)CC[C@@H]1O (stereo not given in full)
inactive: [1] 40% | [2] 24.9% | [3] -14.1% | [7] 42.4% | [9] 34.8%
active: [4] 37.1% | [5] 43.8% | [6] 41.3% | [8] 49.4% | [10] 49.3%

Cc1c(C)c2ccc(OCC(=O)Nc3ccccn3)c(C)c2oc1=O
active: [1] 78.5% | [2] 72.3% | [3] 50.1% | [4] 59.6% | [5] 67.5% | [6] 68.8% | [7] 76.4% | [8] 69.7% | [9] 81.3% | [10] 90.3%

CCOc1cc(CNc2ccc3c(c2)OCCO3)cc(Br)c1OC
active: [1] 50.5% | [2] 29.5% | [5] 39.5% | [10] 48.8%
inactive: [3] -15.9% | [4] -7.96% | [6] -55.6% | [7] 23.8% | [8] -1.87% | [9] 1.28%
